# Measured values as given in PubChem BioAssay AID2685 (National Center for Advancing Translational Sciences (NCATS), 2010).
# Out of some 320,000 compounds screened, about 2,100 (0.66%) were called active. About 53% were inconclusive and are not listed. Calls come from the whole dose curve; as a rule, active = well fitted inhibition curve with a large enough effect in the signal ratio, with a control signal flat (not every such curve was filed as active); inconclusive = small, poorly fitted or top-dose-only effect, or effect the other way, or a change in a side signal; inactive = flat fitted curve, though single readings scatter; the % refers to the signal ratio. Many of the other results were omitted from the sample, so actives are more common in it than they were.
# Assay: qHTS Assay for Lipid Storage Modulators in Drosophila S3 Cells;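 for cell number change: cells counted by Cell Tracker Red CMTPX staining in the red channel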; for lipid storage change, negative = inhibition: % is set by controls: 0 for no effect and ±100 for the full control effect
# Conditions: BODIPY lipid droplet fluorescence, 18-24 h, cells fed with added oleic acid; cell number change: measured here: cell count max response; series mostly up to 46.1 µM; lipid storage change, negative = inhibition: at the top concentration
# Outline: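 Drosophila S3 cells got compounds at several concentrations plus oleic acid (400 uM solution). Laser-scanning cytometry with 488 nm excitation read lipid droplets at 500-530 nm and cells at 575-640 nm. Percent activity was relative to 20 uM Triacsin C.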
# Potency is the fitted concentration of half-maximal effect.
Structure (SMILES),Potency,cell number change,outcome,"lipid storage change, negative = inhibition"
Cc1nc(C)c(C(=O)Nc2ccccc2)s1,,13.8%,,2.24% (inactive)
Cc1ccc(S(=O)(=O)Nc2ccc(-c3ccc4nncn4n3)cc2)cc1,,-22.1%,,7.13% (inactive)
CCC1CN(C(=O)N2CCC(C(=O)NCc3ccccc3OC)CC2)c2ccccc2O1 (stereo not given),,16.5%,,-7.34% (inactive)
Cc1ccc(NC(=O)CN(C)S(=O)(=O)c2ccc3c(c2)n(C)c(=O)c(=O)n3C)c(C)c1,,25.1%,inactive,
CC(C)Oc1ccc(S(=O)(=O)N2CCOCC2)cc1NC(=O)C1CCCCC1,,17%,,14.6% (inactive)
Cc1ccc(S(=O)(=O)Nc2ccc(-n3cnnn3)cc2)cc1,,12.5%,inactive,
CC(C)Nc1nc2n(c(=O)n1)CCN2C(C)C,4.11 µM (active),0.328%,,
Nc1nc(COc2ccc(F)cc2Cl)nc(N2CCCCC2)n1,,,,2.08% (inactive)
O=C(C1CCC1)N1CCCc2cc(S(=O)(=O)N3CCN(c4ccccc4)CC3)ccc21,3.26 µM (active),-3.36%,,
Cn1c(N)c(C(=O)/C=C/c2ccccc2)c(=O)[nH]c1=O,,12.4%,,10.4% (inactive)
Cc1ccc(SC(C)C(=O)Nc2c(C)n(C)n(-c3ccccc3)c2=O)cc1 (stereo not given),,,inactive,
CCOc1ccc(CN(C)C(=O)[C@H](Cc2ccccc2)NC(=O)OCc2ccccc2)cc1OC,8.2 µM (active),6.3%,,
O=C(CCN1CCCC1=O)NC1CCCc2c1cnn2-c1ccccc1F (stereo not given),,11%,,-1.27% (inactive)
C=CCOc1ccccc1CNc1ccc2c(c1)OCCO2,,-4.69%,,2.79% (inactive)
CCCCNC(=O)C1CCCN1C(=O)NC1CCCCC1 (stereo not given),,9.73%,,-1.43% (inactive)
CCOC(=O)c1sc(NC(=O)c2ccccc2C(=O)O)c(C(=O)OCC)c1C,,-2.04%,,9% (inactive)
Cc1ccc(-n2ncc(C(=O)NC3CC3)c2C2CCN(C(=O)OC(C)(C)C)CC2)cc1,,-12.2%,,-3.19% (inactive)
O=C(NCc1ccccc1Cl)c1cnccc1C(F)(F)F,,0.794%,,-7.42% (inactive)
CCn1nc(NS(=O)(=O)c2ccc([N+](=O)[O-])cc2)c2cc3cccc(C)c3nc21,1.46 µM (active),-19.5%,,
CCN(CC)CCNC(=S)Nc1ccc(Cl)cc1,,1.74%,,5.37% (inactive)
C=CCSc1nc(O)c(CC)c(=O)n1C(C)CC (stereo not given),,-4.8%,,2.71% (inactive)
COc1cc2c(cc1OC)C(c1cccc([N+](=O)[O-])c1)NC(=O)C2 (stereo not given),,-2.94%,,11.9% (inactive)
Cc1cccc(-n2ncc3c2CCCC3NC(=O)CCN2CCCO2)c1C (stereo not given),,-19.9%,,-7.74% (inactive)
COc1cccc(COC(=O)c2ccc3c(c2)NC(=O)C(C)S3)c1OC (stereo not given),3.26 µM (active),,,

Structure (SMILES),Potency,cell number change,outcome,"lipid storage change, negative = inhibition"
CCC(Sc1nnc(C)s1)C(=O)Nc1nccs1 (stereo not given),,-15.3%,,11.8% (inactive)
Cn1cc(/C=C/c2cc[n+](C)cc2)c2cc(F)ccc21,25.9 µM (active),5.37%,,
Cc1ccc(N2CCN(S(=O)(=O)N3CCCCC3)CC2)c(C)c1,,18.1%,,-0.445% (inactive)
Cc1cccc(NC(=O)C(c2ccccc2Cl)N2CCOCC2)c1 (stereo not given),,14.2%,,2.74% (inactive)
O=C1CCCC(=O)N1c1ccc(N2CCN(c3ccc([N+](=O)[O-])cc3)CC2)c([N+](=O)[O-])c1,20.6 µM (active),-26.2%,,
O=C(NCc1ccncc1)c1ccc(Cl)c(S(=O)(=O)N2CCOCC2)c1,,18.6%,,9.55% (inactive)
CCOC(=O)C1=C(Nc2ccc(Br)cc2)CC(C)(O)C(C(=O)OCC)C1c1ccccc1 (stereo not given),,1.29%,inactive,
O=C(Nc1ccc(NC(=O)c2cccs2)cn1)c1ccccc1,,8.82%,,-16.2% (inactive)
Cc1c(C)n(Cc2ccc(F)cc2)c2ccc(C(=O)NCCCN3CCOCC3)cc12,29.1 µM (active),38.2%,,
COc1ccccc1N(CC(=O)Nc1ccccc1C(=O)N1CCOCC1)S(C)(=O)=O,,1.26%,,5.39% (inactive)
O=C(COC(=O)c1cccs1)Nc1ccccc1Cl,16.4 µM (active),2.94%,,
Cc1nn(C)c(C)c1/C=N/NC(=O)CCn1nc(C)c([N+](=O)[O-])c1C,,-10.6%,inactive,
Nn1cc(-c2ccccc2)nc1SCC(=O)NCC(F)(F)F,,,,14.4% (inactive)
NC(=NCCc1ccccc1)NS(=O)(=O)c1cccs1,,-0.301%,inactive,
CCC(C)C1NC(=S)N(C2CCCCC2)C1=O (stereo not given),,-20.3%,,3.53% (inactive)
CCN1CCN(C(CNS(=O)(=O)c2ccc(Br)cc2)c2cccnc2)CC1 (stereo not given),,-9.83%,,7.69% (inactive)
Cc1cccc(NC(=O)CNC(=O)COc2ccc(C(=O)c3ccc(F)cc3)cc2)c1C,,8.34%,,26.3% (inactive)
COc1cccc(-c2nc(-c3ccccn3)no2)c1,,-6.27%,,4.98% (inactive)
COc1ccc(N=Nc2ccc3ccccc3c2)c(O)c1,4.11 µM (active),-14.1%,,
CCOC(=O)CN1NC2(CCC(C(C)(C)C)CC2)NC1=S (stereo not given),,0.162%,,-2.81% (inactive)
CCCNc1nc2ccccc2c(=O)[nH]1,,-7.59%,,8.85% (inactive)
Cc1ccc(CN2C(=O)/C(=C3\SC(N4CCOCC4)=NC3=O)c3cc(Br)ccc32)cc1,,15.8%,,-0.115% (inactive)
Cn1ncc(N=Cc2ccccc2[N+](=O)[O-])c1C(N)=O,,-4.8%,,12.9% (inactive)
